Our source for the inhibition values is PubChem BioAssay AID1220 (Sanford-Burnham Center for Chemical Genomics, 2008).

Out of some 190,000 compounds screened, about 1,300 (0.68%) were called active. The sample as a whole holds a higher share of actives than the screen did. Unmarked numbers belong to inactive results. Cut-off read from the data, not from the text of the source: active = inhibition above about 50%; inactive = the rest.

The target of this assay is Mannose-6-phosphate isomerase (Homo sapiens) (UniProt P34949). Briefly: human PMI inhibitors, high substrate, primary screen, biochemical, fluorescence intensity, high mannose 6-phosphate (AID 1220). To be noted: recombinant PMI enzyme, coupled fluorescence intensity; at 20 µM; hits give high values.
Mannose-6-phosphate isomerase (Homo sapiens), sequence (P34949 whole entry, looked up): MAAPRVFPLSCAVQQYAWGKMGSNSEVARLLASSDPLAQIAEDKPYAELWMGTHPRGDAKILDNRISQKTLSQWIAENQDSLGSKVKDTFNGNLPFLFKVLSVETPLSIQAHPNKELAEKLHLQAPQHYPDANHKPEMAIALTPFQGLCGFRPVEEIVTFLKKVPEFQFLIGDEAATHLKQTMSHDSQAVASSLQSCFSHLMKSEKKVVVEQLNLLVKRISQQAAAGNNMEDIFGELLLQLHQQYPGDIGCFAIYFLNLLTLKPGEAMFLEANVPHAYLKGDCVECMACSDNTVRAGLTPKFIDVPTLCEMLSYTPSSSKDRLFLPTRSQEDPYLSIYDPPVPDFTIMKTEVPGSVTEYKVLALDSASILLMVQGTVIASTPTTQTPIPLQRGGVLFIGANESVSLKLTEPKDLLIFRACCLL
Usually inhibition stands for the drop in the measured response relative to a control, in per cent. Consider `COc1cccc(CNc2ccc(N3CCC(C)CC3)cc2)c1OC`, for which the inhibition was 63.1% (active). For `COc1ccccc1/C=C/C(=O)Oc1cccc2cccnc12` the value was 26.5%.

As for `CC(C)C(=O)NC(c1ccccc1)c1cc([N+](=O)[O-])c2cccnc2c1O` (configuration not stated), the inhibition was 60.9% (active).

With `O=C(O)c1cccc(NS(=O)(=O)c2ccc3nnn(O)c3c2)c1`, the inhibition is 11.9%. Regarding `COc1ccccc1NC(=O)Nc1cc(NC(=O)Nc2ccccc2OC)c(C)nc1C`, the inhibition is -9.6%. The result for `CNC(=O)c1ccc(-c2sc3nc(N4CCOCC4)c4c(c3c2N)CCCC4)o1` reads 55.4% (active).

`CC(C)(C)/C(COc1ccccc1[N+](=O)[O-])=N/O`: the inhibition is 5.7%.

Take `Cc1ccc(/C=N/NC(=O)c2nnn(-c3nonc3N)c2CSc2ccc(Cl)cc2)cc1`: the inhibition is -7%.

Take `Cc1ccccc1NC(=S)N1CCCC1`: the inhibition was 52.6% (active). The result for `CNC[C@H](O)c1cccc(O)c1` reads -2.7%; that for `CC1=C(C#N)C(=O)NC(=O)/C1=C/c1ccc(-c2ccc(S(N)(=O)=O)cc2)o1`, 18.1%; that for `COc1ccc(OC)c2c1C(=O)c1ccccc1C2=O`, -55.2%. `CC1Cc2cc(/C(O)=C3/C(=O)C(=O)N(CCCn4ccnc4)C3c3ccncc3)ccc2O1` (configuration not stated): the inhibition is -10.1%. For `O=C(NCC1CCCO1)C(c1ccc(F)cc1)N(CC1CCCO1)C(=O)c1ccc(-c2ccccc2)[nH]1` (configuration not stated), the inhibition was -8.3%. In the case of `CC1OC(Nc2ccc(N=Nc3ccccc3)cc2)C(O)C(O)C1O` (configuration not stated), the inhibition was 8.3%. The result for `CCOc1ccc(C(=O)CCNC(Cc2cnc[nH]2)C(=O)O)cc1` (configuration not stated) reads 3.4%. The result for `N#Cc1c(N)n(CCNC(=O)c2ccc(Cl)cc2)c2nc3ccccc3nc12` reads 16.9%.

Take `COc1ccc2nc(N=Nc3c(O)ccc4ccccc34)sc2c1`: the inhibition is 24.5%.

On to `Cn1cc(C(CC(=O)O)C(=O)O)c2ccccc21` (configuration not stated), for which the inhibition was 4.1%. Take `CC(=O)Nc1nc(C(=O)O)cs1`: the inhibition was 6.8%. For `c1ccc(-c2cc(-c3nc4ccccc4[nH]3)c3ccccc3n2)cc1` the value was 12.1%; for `Cc1ccc(-n2cc(CN3CCNC(=O)CC3)c(-c3cccc(C)c3)n2)cc1`, 12.5%; for `O=C(CN1C(=O)S/C(=C\c2ccc(O)cc2)C1=O)c1ccccc1`, 12.5%. Take `Oc1ccc(NCc2cccc(OCc3ccccc3)c2)cc1`: the inhibition was 58.9% (active). `CC1=C(n2nnc([N+](=O)[O-])n2)C(c2cccnc2)C(C#N)=C(N)O1` (configuration not stated): the inhibition is 59.9% (active).

Regarding `CCOc1ccc(NC(=O)CSc2n[nH]c(=O)n2-c2ccccc2)cc1`, the inhibition is 6.5%. For `C=CCOn1c(=O)c(-c2ccccc2)[n+]([O-])c2ccccc21` the value was 12%; for `O=c1[nH]cnc2c([N+](=O)[O-])cccc12`, -12.2%; for `CC(/C=N/NC(=O)c1cc(-c2ccncc2)nc2ccccc12)=C\c1ccco1`, 11.8%. For the compound `Cc1ccc(C(=O)N/C(=C/c2ccccc2)C(=O)NCC2CCCO2)cc1` (configuration not stated), the inhibition is -4.3%. On to `Cc1cc2nn(-c3cccc4ccccc34)nc2cc1N`, for which the inhibition is 75.5% (active). Take `CCSc1nnc(NC(=O)C2CC(=O)N(Cc3ccc(C)cc3)C2)s1` (configuration not stated): the inhibition was -13.3%.

For the compound `CCCCOC(=O)c1cc(=O)[nH]c2ccccc12`, the inhibition was 6.8%. With `Cc1ccc(C(=O)N/C(=C\c2cccs2)c2nc3ccccc3[nH]2)cc1`, the inhibition is 57.5% (active). With `COc1cc(/C=C(\C#N)c2nc3ccc(C)cc3[nH]2)c([N+](=O)[O-])cc1OC`, the inhibition is 47.8%. With `CCCCCC(=O)N/N=C/c1ccccc1[N+](=O)[O-]`, the inhibition is -6.7%. For `CC(C)OCCCNc1ncc2c(n1)CC(c1cccs1)CC2=O` (configuration not stated) the value was 61.9% (active); for `COc1cccc2c(=O)c(C/C=C(/C)Cl)c(C)[nH]c12`, 4.6%; for `O=C(COc1ccccc1)Nc1ccc(CSc2ccccc2)cc1`, 2.7%. As to `O=C(Nc1ccc(F)cc1)N1CCOCC1`, the inhibition was 1.9%.

With `O=C1/C(=C/c2ccco2)Cc2ccccc21`, the inhibition is 16%. In the case of `CCCN=Cc1c(CCC)[nH]n(-c2nc3ccccc3s2)c1=O`, the inhibition is 4.7%. The result for `CC1=NN(c2nc(-c3ccc(C)cc3)cs2)C(=O)C1N=Nc1ccc2ccccc2c1` (configuration not stated) reads 10.1%. The result for `CC(Sc1nnc(NC2CCCCC2)s1)C(=O)Nc1ccc2c(c1)C(=O)c1ccccc1C2=O` (configuration not stated) reads -14.7%; that for `Cc1ccc(C)c(S(=O)(=O)N/N=C2/CCCc3ccccc32)c1`, -29.2%; that for `Cc1ccn2c(=O)cc(C)nc2c1`, 9%. As to `C=CCNC(=S)N1CCN(c2ncc3c(=O)c(C(=O)O)cn(CC)c3n2)CC1`, the inhibition was 14.8%.

For `COc1cc(/C=N/NC(=O)C(Cc2c[nH]c3ccccc23)NC(=O)OCC(C)C)cc([N+](=O)[O-])c1O` (configuration not stated), the inhibition is 6.2%.

`COc1cc2c(cc1OC)C1=C(C#N)CN(C3CCCCC3)CN1CC2`: the inhibition was 32.8%.

Take `CC(NC(=O)Cc1ccccc1)c1nc2ccccc2[nH]1` (configuration not stated): the inhibition is -7.3%. For `C=CCNC(=S)Nc1cccc(N)c1` the value was 57.6% (active); for `COc1ccc(-n2ccnc2SCC(=O)NCc2ccco2)c(OC)c1`, 5.5%.

On to `O=C1C2C3C=CC(C3)C2C(=O)N1CNc1ccccc1` (configuration not stated), for which the inhibition is -1%.

For the compound `Cc1cc(=O)[nH]c(N/N=C/c2ccc([N+](=O)[O-])cc2)n1`, the inhibition is -4.6%. For `CCOC(=O)N1CCc2c(sc3c2C(=O)NC(c2ccccc2)N3)C1` (configuration not stated) the value was 60.6% (active); for `Cc1cccc(N)c1-c1c(C)cccc1N`, 5.8%; for `CCOc1ccc(C(=O)NCC(=O)Nc2ccc(N3CCOCC3)cc2)cc1OCC`, 3.6%. `CCOc1cc(N2CCOCC2)c(OCC)cc1NC(=O)c1ccc(=O)n(Cc2ccccc2)n1`: the inhibition was 7.5%. As for `OC(COC1CCCCC1)CN1CCN(c2ccccc2)CC1` (configuration not stated), the inhibition is 10.6%. As for `Cc1cccc(-c2nnc(SCC#N)n2Cc2ccccc2)c1`, the inhibition is -0.8%. Turning to `CCN(CC)c1ccc(/C=N/Nc2ccc(C)cc2)c(O)c1`, the inhibition was -70.5%. As to `CC1(C)NC(=O)N(CC(O)COc2ccc(-c3ccccc3)cc2)C1=O` (configuration not stated), the inhibition is -0.4%.

Consider `CCc1nn(CC(=O)Nc2ccc(Br)c(C)c2)c(=N)s1`, for which the inhibition is -9.2%. The result for `C=CCOC(=O)C1=C[C@@H](c2ccc3c(c2)OCO3)C[C@@H](OCc2ccc(CO)cc2)O1` reads 20%; that for `COc1cc2c(cc1NCc1ccccn1)oc1ccccc12`, 56.9% (active); that for `Cn1c(-c2ccccc2)c(C(=O)CCl)c2ccccc21`, -33.5%. The result for `CC(C)/C=C1\CCCCC1N(C)C(=O)NC(C)C` (configuration not stated) reads 2.9%; that for `COc1cc(/C=C(\C#N)c2nc3ccccc3[nH]2)c([N+](=O)[O-])cc1OCc1ccccc1`, 66.5% (active). For `CC1CCN(C2(O)C(=O)Nc3ccc(Br)cc32)CC1` (configuration not stated) the value was -1.3%. As to `O=C(O)C1CN(c2nc(Cl)ccc2[N+](=O)[O-])C1`, the inhibition is 47.3%. The result for `CCOc1ccccc1N1CSC2=C(C#N)C(c3c(OC)ccc4ccccc34)CC(=O)N2C1` (configuration not stated) reads 67.1% (active); that for `CCOC(=O)C(Cc1ccc(Cl)cc1Cl)c1ccno1` (configuration not stated), 0.3%; that for `Cc1ccc(Oc2c(F)c(F)nc(N3CCCC3)c2F)cc1`, 32.2%. On to `OC(COc1ccc2c(c1)OCO2)CN1CCN(c2ccc(F)cc2)CC1` (configuration not stated), for which the inhibition was -1%. The result for `CCc1ccc(S(=O)(=O)/N=C2\C=CC(=O)c3ccccc32)cc1` reads 50.7% (active). For `CCC(=O)N(CC)C1=C(O)c2ccccc2C(=O)C1=O` the value was 15.9%; for `Cc1ccc(-n2cccc2/C=C2\C(=N)N3N=C(c4ccco4)SC3=NC2=O)cc1`, -16.6%; for `CCN(CC)C(=O)NC1CC2CCCC(C1)N2Cc1ccccc1` (configuration not stated), -8.6%. The result for `CCCNC(=O)NCCc1c(C)[nH]c2ccccc12` reads 0.4%; that for `CC(C)CN(C(=O)CN1CCN(c2ccc(O)cc2)CC1)c1c(N)n(CC(C)C)c(=O)[nH]c1=O`, 52.3% (active); that for `CCc1ccc(-n2c(Cc3ccccc3)n[nH]c2=S)cc1`, 10.9%.

Take `CCOC(=O)N1CCN(C(=O)CSc2ccc3nnc(-c4ccncc4)n3n2)CC1`: the inhibition is 8.4%. For `Cc1cc(NC(=O)c2c(F)cccc2F)n(-c2nc3ccccc3[nH]2)n1` the value was 3%. In the case of `Cc1nc2cc(NCc3nc4ccccc4n3Cc3ccccc3)ccc2n1C`, the inhibition was 20%. Take `O=c1oc2c(CN3CCOCC3)c(O)ccc2c2c1CCC2`: the inhibition is 14.1%. The result for `COc1ccc(CNC(=O)CN(c2ccccc2)S(=O)(=O)c2ccccc2[N+](=O)[O-])cc1` reads -11.2%; that for `O=C(CS(=O)CC(=O)N(c1cccc(F)c1)C(C(=O)NC1CCCCC1)c1ccco1)Nc1ccc(F)cc1` (configuration not stated), -6.4%. Consider `CCCCN1C(=O)/C(=C/C=C2\SCCN2C)SC1=S`, for which the inhibition was 53.5% (active). For `CC(C)c1nccn1S(=O)(=O)c1cccc([N+](=O)[O-])c1`, the inhibition was -2.8%.

With `COc1ccc(CN=Cc2c(C(F)(F)F)[nH][nH]c2=O)cc1`, the inhibition was -0.7%. Consider `CN(C)CC/C=C1\c2ccccc2Sc2ccc(Cl)cc21`, for which the inhibition was -12.5%. For `CCOC(=O)c1cnc(SC2CC(=O)N(c3ccccc3)C2=O)nc1N` (configuration not stated) the value was 0.1%; for `COC(=O)CC1C(=O)NCCN1Cc1cn(-c2ccc(C)cc2)nc1-c1cccc(C)c1` (configuration not stated), 52.9% (active); for `O=C(O)c1ccc(COc2ccccc2/C=C2\NC(=O)N(Cc3ccc(F)cc3)C2=O)cc1`, -7.9%. For `NC(=O)NNC1=Nc2cccc3cccc1c23` the value was 8.5%; for `Cc1ccc(NC(=S)NN(C)c2cc(C)nc(C)n2)cc1`, -11%.

As to `Cc1ccccc1-n1c(=O)cc(N2CCCCCC2)[nH]c1=O`, the inhibition is 62.9% (active).
